Mac1 fbg inh: inhibitors of CD11b/CD18 adhesion to fibrinogen, primary screen, K562 cells, luminescence; Integrin beta-2 (Homo sapiens) + Integrin alpha-M (Homo sapiens), P05107+P11215; ATPlite luminescence; Mn2+ added to activate the integrin; inhibition, % at 10 µM; 93,000 compounds, 0.54% hits;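 active means primary inhibition of 50% or more at 10 µM, then 40% or more on retest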
CYP2C9 inhib: blockers of cytochrome P450 2C9 activity – biochemical, luminescence, ADME assay, primary screen; P11712; CYP2C9 Supersomes, luciferin-H conversion; inhibition, % at 5 µM; 96,000 compounds, 20% hits; AID 777, 2007;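 active means blocking of liver enzyme CYP2C9 beyond about 50% at 5 µM, limit read from the data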
Target sequence (P11712 whole entry, looked up): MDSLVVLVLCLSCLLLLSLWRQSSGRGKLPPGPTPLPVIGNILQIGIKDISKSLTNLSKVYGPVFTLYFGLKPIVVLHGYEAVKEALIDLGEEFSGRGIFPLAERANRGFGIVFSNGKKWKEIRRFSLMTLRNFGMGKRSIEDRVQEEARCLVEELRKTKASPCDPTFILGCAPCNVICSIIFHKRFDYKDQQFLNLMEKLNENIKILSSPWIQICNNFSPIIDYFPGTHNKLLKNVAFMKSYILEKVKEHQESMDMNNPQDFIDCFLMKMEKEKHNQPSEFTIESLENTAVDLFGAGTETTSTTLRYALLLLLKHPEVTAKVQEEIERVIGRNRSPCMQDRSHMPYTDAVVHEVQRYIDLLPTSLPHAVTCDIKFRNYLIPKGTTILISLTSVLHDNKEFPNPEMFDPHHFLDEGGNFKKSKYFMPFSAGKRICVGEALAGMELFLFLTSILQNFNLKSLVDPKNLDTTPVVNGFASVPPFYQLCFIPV
CYP2C9 activ: human CYP2C9 activators, primary screen, biochemical, luminescence; Cytochrome P450 2C9 (Homo sapiens), P11712; recombinant CYP2C9, luciferin-H conversion; stronger effect = higher value; factor 1 = untreated enzyme, 0 = blocked; activation factor at 5 µM; 96,000 compounds, 1.4% hits;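 active means activation factor of 2 or more for CYP2C9 at a 5 µM dose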;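 further: 0 = sulfaphenazole-blocked wells and 1 = vehicle-only wells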
CD11b adhes enh: enhancers of CD11b/CD18 adhesion to fibrinogen, primary screen, K562 cells, luminescence. ATPlite luminescence. Integrin beta-2 (Homo sapiens) + Integrin alpha-M (Homo sapiens), P05107+P11215. activation, % at 10 µM. 93,000 compounds, 0.07% hits. AID 1499, 2009;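 active means 10 µM primary screen giving 50% or more activity, confirmed by 40% or more on retest at that dose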
CYP2C19 inhib: blockers of cytochrome P450 2C19 activity – biochemical, luminescence, ADME assay, primary screen; P33261; CYP2C19 Supersomes, luciferin-H EGE luminescence, 30 min; inhibition, % at 5 µM; 96,000 compounds, 21% hits; AID 778, 2007;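 active means CYP2C19 inhibition above a set limit at 5 µM in the primary screen, cut at about 50% in these data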;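 further: plate controls were negative control wells for no effect and 2.5 mM tranylcypromine positive control for full effect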
CYP2C19 activ: human CYP2C19 activators, primary screen, biochemical, luminescence. Cytochrome P450 2C19 (Homo sapiens), P33261. recombinant CYP2C19, luciferin-H EGE luminescence; stronger effect = higher value; 0 = fully inhibited enzyme, 1 = untreated enzyme. activation factor at 5 µM. 96,000 tested, under 10 active;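 active means activation factor of at least 2 at 5 µM in the primary screen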;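 further: 0 = wells with 2.5 mM tranylcypromine and 1 = vehicle-only wells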
Starred values were filed as active, the others as inactive; x = not tested or not shown. In the library only some 28% were active in any assay of this set; here they are far more common.

SMILES | Mac1 fbg inh | CYP2C9 inhib | CYP2C9 activ | CD11b adhes enh | CYP2C19 inhib | CYP2C19 activ
CC1CCC(NC(=O)C2CCN(c3cnccn3)CC2)CC1 (configuration not stated) | 0.5 | -11.1 | 1.1 | -3.0 | 53.0* | 0.5
CC(C)Cn1c(-c2ccc(C#N)cc2)nc2c1c(=O)[nH]c(=O)n2CC(C)C | 11.1 | -1.9 | 1 | -0.9 | 8.2 | 0.9
Cc1[nH]nc2c1C1(C(=O)N(Cc3ccc(Cl)cc3)c3ccccc31)C(C#N)=C(N)O2 (configuration not stated) | -10.6 | 92.0* | 0.1 | 1.1 | 88.8* | 0.1
O/N=C(\c1ccc(Cl)cc1)c1cc2ccccc2o1 | -3.9 | 36.5 | 0.6 | 2.7 | 14.9 | 0.9
CCCCc1cc(=O)oc2cc(C)cc(O)c12 | x | 68.0* | 0.3 | x | 55.1* | 0.4
Cc1cc(C)nc(Sc2ncnc3c2oc2ccccc23)n1 | -16.1 | -25.4 | 1.3 | 3.6 | 58.2* | 0.4
O=C(COC(=O)C1CCN(S(=O)(=O)c2ccc3c(c2)OCCO3)CC1)Nc1cc(C(F)(F)F)ccc1Cl | -0.2 | x | x | -0.5 | x | x
O=C(COC(=O)CCC(=O)Nc1nccs1)NCc1ccco1 | -1.5 | -1.0 | 1 | 0.0 | 2.2 | 1
CCCCOC(=O)C1=C(C)Nc2ncnn2C1c1cc(OC)ccc1OC (configuration not stated) | -8.1 | 58.4* | 0.4 | -0.7 | 24.1 | 0.8
N#Cc1nc(-c2ccc(Cl)cc2)oc1NCc1ccco1 | -0.8 | 85.4* | 0.1 | 1.4 | 14.4 | 0.9
C=CCOc1ccc(CNn2nnnc2N)cc1 | 9.5 | -12.0 | 1.1 | -0.4 | 9.7 | 0.9
O=C(CN1CCC(n2nnc3cc(F)ccc32)CC1)NC1CCCCC1 | -25.8 | 60.1* | 0.4 | -4.1 | 58.3* | 0.4
Cc1[nH]c2ccccc2c1C(=O)COC(=O)C1CC(=O)N(Cc2ccccc2)C1 (configuration not stated) | -11.7 | 67.3* | 0.3 | 1.0 | 77.6* | 0.2
O=C(CSc1nnc(NCc2ccccc2)s1)c1ccco1 | -1.0 | 81.2* | 0.2 | 0.8 | 61.6* | 0.4
O=C(Nc1ccncc1)c1ccc2c(c1)C(=O)N(C1CCCCC1)C2=O | 85.8* | 92.1* | 0.1 | -7.4 | 75.9* | 0.2
O=S(=O)(c1ccccc1Cl)N1CCCC1c1nc(-c2ccc(Cl)cc2)no1 (configuration not stated) | 94.9 | -9.3 | 1.1 | -10.8 | 27.9 | 0.7
COc1ccc(OC)c(NC(=O)CSc2nc(C)cs2)c1 | x | 53.8* | 0.5 | x | 84.1* | 0.2
C=CCNCC#CCOc1ccc(OC)cc1 | -34.3 | 13.3 | 0.9 | -3.6 | 75.6* | 0.2
Cc1ccn2cc(CNS(=O)(=O)c3ccc4c(c3)OCCO4)nc2c1 | -41.7 | -17.8 | 1.2 | -5.3 | 17.0 | 0.8
Cc1csc(NC(=O)CCc2nc3ccccc3s2)n1 | -10.8 | -77.0 | 1.8 | 35.5 | 83.0* | 0.2
CC(C)CNC(=O)c1ccc(Cl)c(Cl)c1 | -8.2 | 9.3 | 0.9 | 2.1 | 32.0 | 0.7
Cc1cc(OCCCCN2C(=O)NC(C)(C)C2=O)cc(C)c1Cl | -10.6 | -3.5 | 1 | 0.1 | 76.3* | 0.2
COC(=O)c1ccc(NC(=O)C2CC(=O)N(c3cc(C)ccc3C)C2)cc1 (configuration not stated) | -6.8 | -19.8 | 1.2 | 0.3 | 8.5 | 0.9
Cc1ccc(NC(=O)C2CC(=O)N(c3ccc4c5c(cccc35)CC4)C2)cc1 (configuration not stated) | x | 55.9* | 0.4 | x | 25.9 | 0.7
CCN1C(=O)c2cccc3c(NC(=O)c4ccc(S(=O)(=O)N5CCOCC5)cc4)ccc1c23 | -11.8 | 73.7* | 0.3 | -2.6 | 38.4 | 0.6
SMILES | Mac1 fbg inh | CYP2C9 inhib | CYP2C9 activ | CD11b adhes enh | CYP2C19 inhib | CYP2C19 activ
O=C(Nc1cccc(F)c1)Nc1ccccn1 | 1.3 | 22.1 | 0.8 | -4.0 | 21.3 | 0.8
Cc1ccc(C(c2sc3nc(C)nn3c2O)N2CC(C)OC(C)C2)cc1 (configuration not stated) | -1.5 | -13.3 | 1.1 | 0.5 | 42.2 | 0.6
Cc1cc(NC(=O)Cn2c(=O)n(Cc3ccccc3)c(=O)c3ccccc32)no1 | -10.3 | 17.6 | 0.8 | -1.1 | 23.3 | 0.8
Cc1cccc(Oc2nc(-c3cccc([N+](=O)[O-])c3)nc3ccccc23)c1C | 0.5 | 11.0 | 0.9 | 1.5 | -1.9 | 1
Cc1csc(SCC(=O)Nc2ccc(Cl)cn2)n1 | 0.6 | 59.2* | 0.4 | -1.1 | 85.6* | 0.1
COC(=O)c1cc(NC(=O)Nc2cc(OC)ccc2OC)cc(C(=O)OC)c1 | 1.4 | 51.1* | 0.5 | 3.0 | 41.7 | 0.6
O=C(Cn1cnc2ccccc21)N/N=C/c1ccccn1 | x | 28.8 | 0.7 | x | 3.1 | 1
CCC(c1nnnn1C1CCCC1)N(Cc1cccs1)Cc1cc2cc(C)ccc2[nH]c1=O (configuration not stated) | 18.4 | -97.6 | 2* | -2.8 | 37.3 | 0.6
COc1ccc(NC(=S)N2CCN(Cc3ccco3)CC2)c(OC)c1 | -7.3 | x | x | -2.2 | x | x
Cc1ccc(N(CC(O)CON=C2c3ccccc3-c3ccccc32)S(C)(=O)=O)cc1 (configuration not stated) | 44.2 | 53.2* | 0.5 | -5.2 | 46.9 | 0.5
Cc1ccc(NC(=O)C2CC=CCC2C(=O)N2CCCCC2)cc1 (configuration not stated) | -19.8 | 28.7 | 0.7 | -3.1 | 38.1 | 0.6
CCCn1c(N)c(C(=O)CSc2nc3ccccc3n2CCC#N)c(=O)n(C)c1=O | -9.8 | 1.6 | 1 | -6.0 | -1.5 | 1
CN1CCc2c(sc3nc(SCC(N)=O)n(-c4ccccc4)c(=O)c23)C1 | 2.8 | 16.0 | 0.8 | -1.5 | 69.0* | 0.3
CN1CCN(Cc2ccc(-c3ccc(Cl)cc3)o2)CC1 | 2.9 | 7.1 | 0.9 | -1.2 | 57.2* | 0.4
CCCC(=O)Nc1nc2ccc(OC)cc2s1 | 18.0 | -5.9 | 1.1 | -4.1 | -0.4 | 1
CC1Cc2ccccc2N1S(=O)(=O)c1cccc(C(=O)NCCCO)c1 (configuration not stated) | -2.3 | 35.7 | 0.6 | 0.1 | 52.0* | 0.5
CCCc1ccc(Oc2cn[nH]c2-c2ccc(O)c(C)c2O)cc1 | 101.0* | 98.6* | 0 | -11.2 | 98.2* | 0
Cc1ccc(CNC(=O)Nc2ccccc2)cc1 | -9.5 | 32.2 | 0.7 | 1.6 | 91.5* | 0.1
C=CCOc1ccccc1/C=N/O | -8.8 | -4.3 | 1 | -2.9 | 6.1 | 0.9
Nn1c(SC/C=C/c2ccccc2)nnc1-c1ccncc1 | 4.1 | 11.2 | 0.9 | 0.5 | 53.6* | 0.5
